Results filed as inconclusive are left out. Calls of active or inactive are those of the source.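 Rule for the calls, unless noted: active = inhibition above 50%, about 3 SD of the validation set; inactive = the rest.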
How the values were obtained:
[1] = rapamycin-like changes in RPL19A-GFP expression – cell-based, S. cerevisiae, multiplex flow cytometry, primary screen (AID 1862; in the data active = percent of DMSO control GFP below about 86%;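 note: lower values mimic rapamycin by blocking the RPL19A rise seen in DMSO cells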); conditions: S. cerevisiae RPL19A-GFP strain, flow cytometry fluorescence, 3 h; at 10 µM; stronger effect = lower value
[2] = TOR pathway GLN3 branch reporter MEP2-GFP changes – S. cerevisiae, multiplex flow cytometry, primary screen (AID 1867;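 active = GFP response, as percent of the DMSO control, above the screen-wide mean plus 3 SD, about 139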;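 note: median GFP channel fluorescence of barcode-gated MEP2-GFP cells measured by flow cytometry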); conditions: S. cerevisiae MEP2-GFP strain, 3 h, at 10 µM, stronger effect = higher value, 100% means same as DMSO wells
[3] = TOR pathway RTG branch CIT2 reporter changes – S. cerevisiae, GFP fusion, multiplex flow cytometry, primary screen (AID 1870;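 active = percent response above a set limit, the screen-wide mean plus 3 SD, cut at about 130% in these data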;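 note: barcoded CIT2-GFP strain pooled with four other GFP strains with rapamycin as positive control; median GFP fluorescence per well over plate mean of DMSO wells so 100% = DMSO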); conditions: S. cerevisiae CIT2-GFP expression, 3 h, at 10 µM, stronger effect = higher value
[4] = TOR pathway LAP4-GFP level changes – S. cerevisiae, multiplex flow cytometry, primary screen (AID 1873;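 active = GFP signal, as percent of the solvent control, above the screen mean plus 3 SD, about 149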); conditions: S. cerevisiae LAP4-GFP expression, 3 h, at 10 µM, stronger effect = higher value
[5] = yeast AGP1-GFP level changes, GLN3 branch – cell-based, multiplex flow cytometry, S. cerevisiae, primary screen (AID 1887;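 active = GFP signal above the screen-wide mean plus 3 SD, that is over about 124.5% of the solvent control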;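 note: AGP1-GFP fusion strain of S. cerevisiae within a five-strain barcoded multiplex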); conditions: 3 h, at 10 µM, stronger effect = higher value
[6] = reduced mouse 2C T cell binding to pMHC/ICAM-1 vesicles – MLPCN validation set, flow cytometry, LFA-1/ICAM-1 modulator project, pilot screen (AID 2523;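 active = response below a set limit, under 55% cells CD8-positive and vesicle-bound, and CD8 cells' 90th-percentile brightness under 279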;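 for vesicle binding response: mean PE anti-B7-1 fluorescence of CD8+ cells relative to row control; 100% = QL9-loaded vesicles with DMSO vehicle in the same plate row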); conditions: 2C mouse CD8+ T cells, at 7 µM, stronger effect = lower value; double positive events: measured here: CD8+/vesicle+ event percentage
[7] = biological target: Integrin beta-1 (Homo sapiens) + Integrin alpha-4 (Homo sapiens) (UniProt P13612+P05556); assay: alpha4beta1 integrin LIBS antibody binding reduction – U937 cells, HUTS-21 mAb, flow cytometry, validation set, VLA-4 allosteric modulator project, pilot screen (AID 2674); conditions: HUTS-21 LIBS mAb binding, at 6.7 µM, stronger effect = higher value, binding induced by LDV ligand;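 note: antibody binding induced by the VLA-4 ligand LDV present at three times its Kd; 0% = LDV ligand with antibody and no compound and 100% = antibody without LDV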
Chain of Integrin beta-1 (Homo sapiens) + Integrin alpha-4 (Homo sapiens) (P05556 whole entry, looked up): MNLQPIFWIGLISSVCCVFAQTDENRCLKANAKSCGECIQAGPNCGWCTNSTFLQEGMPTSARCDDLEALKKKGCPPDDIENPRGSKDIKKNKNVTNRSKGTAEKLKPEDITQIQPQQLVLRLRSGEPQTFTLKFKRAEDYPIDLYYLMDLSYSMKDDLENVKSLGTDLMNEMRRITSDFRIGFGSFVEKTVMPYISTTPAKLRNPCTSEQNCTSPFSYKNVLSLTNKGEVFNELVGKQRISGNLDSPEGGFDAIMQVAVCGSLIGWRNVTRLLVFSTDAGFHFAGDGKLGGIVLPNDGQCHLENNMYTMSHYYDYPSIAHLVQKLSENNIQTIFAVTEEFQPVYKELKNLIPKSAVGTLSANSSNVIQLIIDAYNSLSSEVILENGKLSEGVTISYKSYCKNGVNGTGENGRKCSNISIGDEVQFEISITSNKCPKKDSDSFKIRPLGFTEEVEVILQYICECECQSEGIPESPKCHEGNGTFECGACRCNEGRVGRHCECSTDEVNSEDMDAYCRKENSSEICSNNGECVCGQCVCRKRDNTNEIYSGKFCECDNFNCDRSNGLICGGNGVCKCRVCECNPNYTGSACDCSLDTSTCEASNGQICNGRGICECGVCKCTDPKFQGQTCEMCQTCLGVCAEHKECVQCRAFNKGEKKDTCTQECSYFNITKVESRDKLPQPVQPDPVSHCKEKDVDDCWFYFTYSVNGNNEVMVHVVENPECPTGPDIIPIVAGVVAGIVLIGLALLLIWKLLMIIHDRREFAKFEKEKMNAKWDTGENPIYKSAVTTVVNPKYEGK
Chain of Integrin beta-1 (Homo sapiens) + Integrin alpha-4 (Homo sapiens) (P13612 whole entry, looked up): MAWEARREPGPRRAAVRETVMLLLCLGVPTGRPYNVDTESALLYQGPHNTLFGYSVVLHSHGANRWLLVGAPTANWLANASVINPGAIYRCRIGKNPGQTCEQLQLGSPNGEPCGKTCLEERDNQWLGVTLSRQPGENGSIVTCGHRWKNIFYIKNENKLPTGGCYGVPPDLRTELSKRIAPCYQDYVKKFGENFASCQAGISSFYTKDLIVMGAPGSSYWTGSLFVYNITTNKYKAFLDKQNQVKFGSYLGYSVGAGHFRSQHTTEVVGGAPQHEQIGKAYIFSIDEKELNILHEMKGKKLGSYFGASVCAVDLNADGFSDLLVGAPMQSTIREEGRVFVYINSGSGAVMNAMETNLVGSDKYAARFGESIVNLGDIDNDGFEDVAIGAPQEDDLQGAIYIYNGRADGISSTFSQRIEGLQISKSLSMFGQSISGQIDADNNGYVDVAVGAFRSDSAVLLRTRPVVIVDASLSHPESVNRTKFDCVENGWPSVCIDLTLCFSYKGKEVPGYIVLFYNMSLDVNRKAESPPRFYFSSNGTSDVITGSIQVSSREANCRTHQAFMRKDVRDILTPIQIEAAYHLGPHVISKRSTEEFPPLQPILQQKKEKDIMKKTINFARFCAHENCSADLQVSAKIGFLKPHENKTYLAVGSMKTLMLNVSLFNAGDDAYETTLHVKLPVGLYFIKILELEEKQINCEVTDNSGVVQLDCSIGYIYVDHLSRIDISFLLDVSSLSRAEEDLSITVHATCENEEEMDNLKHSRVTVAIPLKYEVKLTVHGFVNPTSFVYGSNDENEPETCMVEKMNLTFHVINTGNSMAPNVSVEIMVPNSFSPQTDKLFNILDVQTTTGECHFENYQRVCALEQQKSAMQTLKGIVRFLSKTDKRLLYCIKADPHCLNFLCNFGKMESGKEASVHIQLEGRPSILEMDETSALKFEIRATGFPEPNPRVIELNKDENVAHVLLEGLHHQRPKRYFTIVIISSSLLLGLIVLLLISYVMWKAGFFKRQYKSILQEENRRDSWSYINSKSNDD

[8] = calorie-restriction mimetic ROS inhibitors, yeast – validation compound set, pilot screen (AID 2706;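 active = superoxide response below 65% of plate, a cut near 3 SD across the whole screen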;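 note: yeast exposed to compound for one week at 30 degrees C before staining; 100% = mean of all compound wells on the same plate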); conditions: S. cerevisiae aging, superoxide DHE fluorescence; at 10 µM, stronger effect = lower value
[9] = biological target: Beta-adrenergic receptor kinase 1 (Homo sapiens) (UniProt P25098); assay: GRK2 binders displacing RNA aptamer, biochemical, validation, human GRK2, bead flow cytometry (AID 488806;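 active = aptamer binding inhibition above 30%, about 3 SD of noise from non-fluorescent compounds; inactive = inhibition at or below 30%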); conditions: bead-bound GRK2, FAM-aptamer displacement, at 10 µM, stronger effect = higher value
Chain of Beta-adrenergic receptor kinase 1 (Homo sapiens) (P25098 whole entry, looked up): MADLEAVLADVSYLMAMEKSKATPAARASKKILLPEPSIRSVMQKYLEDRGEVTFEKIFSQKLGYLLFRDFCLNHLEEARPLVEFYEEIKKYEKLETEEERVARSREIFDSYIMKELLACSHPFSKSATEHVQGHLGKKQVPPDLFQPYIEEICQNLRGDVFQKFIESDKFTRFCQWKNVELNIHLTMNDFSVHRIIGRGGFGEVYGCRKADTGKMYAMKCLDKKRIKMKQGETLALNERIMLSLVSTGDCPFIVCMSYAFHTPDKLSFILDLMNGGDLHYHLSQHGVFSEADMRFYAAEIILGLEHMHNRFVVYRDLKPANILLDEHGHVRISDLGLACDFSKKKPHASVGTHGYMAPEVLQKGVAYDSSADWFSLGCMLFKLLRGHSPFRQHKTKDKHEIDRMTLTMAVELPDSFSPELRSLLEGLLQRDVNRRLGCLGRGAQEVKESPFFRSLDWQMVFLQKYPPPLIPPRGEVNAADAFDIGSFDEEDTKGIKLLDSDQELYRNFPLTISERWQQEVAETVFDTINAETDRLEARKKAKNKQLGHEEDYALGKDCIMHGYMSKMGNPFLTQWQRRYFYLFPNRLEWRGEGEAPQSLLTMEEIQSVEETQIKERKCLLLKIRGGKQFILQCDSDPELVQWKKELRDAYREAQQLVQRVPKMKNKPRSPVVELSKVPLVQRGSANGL

[10] = biological target: AP-2 complex subunit beta (Homo sapiens) (UniProt P63010); assay: beta-arrestin/AP2 interaction blockers – biochemical, validation set, GST-AP2 beads, flow cytometry, pilot screen (AID 504541;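 active = inhibition above 54%, about 3 SD of non-fluorescent compounds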;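 note: AP2 carries R879A mutation and is captured from E. coli lysate; bead-bound FITC arrestin peptide fluorescence measuring arrestin peptide binding to AP2; 0% = DMSO wells and 100% = excess unlabeled arrestin peptide control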); conditions: FITC arrestin peptide, at 10 µM, stronger effect = higher value, AP2 beta2 appendage fragment, R879A mutant
Chain of AP-2 complex subunit beta (Homo sapiens) (P63010 whole entry, looked up, the tested form may be a part, one chain of several): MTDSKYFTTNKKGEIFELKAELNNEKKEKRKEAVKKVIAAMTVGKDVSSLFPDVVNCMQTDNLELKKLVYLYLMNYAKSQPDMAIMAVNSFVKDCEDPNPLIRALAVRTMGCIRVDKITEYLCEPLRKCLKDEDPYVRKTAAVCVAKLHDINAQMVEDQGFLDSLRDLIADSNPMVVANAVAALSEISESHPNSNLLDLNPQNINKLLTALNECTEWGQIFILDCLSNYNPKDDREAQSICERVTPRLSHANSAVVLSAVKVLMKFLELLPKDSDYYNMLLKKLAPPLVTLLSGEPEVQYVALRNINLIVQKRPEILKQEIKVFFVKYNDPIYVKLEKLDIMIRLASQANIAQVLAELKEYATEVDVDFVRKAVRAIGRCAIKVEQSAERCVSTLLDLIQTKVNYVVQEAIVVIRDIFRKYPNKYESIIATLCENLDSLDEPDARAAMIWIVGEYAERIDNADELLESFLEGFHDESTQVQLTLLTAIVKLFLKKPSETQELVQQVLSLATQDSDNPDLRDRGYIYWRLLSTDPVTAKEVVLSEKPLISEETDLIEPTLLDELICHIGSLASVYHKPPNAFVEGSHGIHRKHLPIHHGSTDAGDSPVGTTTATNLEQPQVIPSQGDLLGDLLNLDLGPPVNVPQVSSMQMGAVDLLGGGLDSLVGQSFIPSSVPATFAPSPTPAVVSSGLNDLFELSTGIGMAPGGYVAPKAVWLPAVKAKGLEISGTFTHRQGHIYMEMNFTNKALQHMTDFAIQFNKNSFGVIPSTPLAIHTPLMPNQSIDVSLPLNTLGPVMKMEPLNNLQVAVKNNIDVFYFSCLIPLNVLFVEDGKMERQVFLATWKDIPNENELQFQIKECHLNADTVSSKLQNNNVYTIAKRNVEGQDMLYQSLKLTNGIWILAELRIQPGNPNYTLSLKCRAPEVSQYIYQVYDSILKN

[11] = cytosolic pH regulators acting via V-ATPase – S. cerevisiae, pHLuorin, HTS validation (AID 504600; in the data active = response above about 15%;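 note: plate controls were DMSO for no effect and reference compound for full effect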); conditions: V-ATPase proton transport, at 10 µM, stronger effect = higher value
[12] = system: anti-desmoglein-3 scFv antibody binding to human DSG3; assay: blockers of pathogenic pemphigus antibody–desmoglein-3 binding – biochemical, validation compound set, bead-based, flow cytometry, pilot screen (AID 588368;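 active = binding below the plate cutoff, the plate median minus 3 SD, with a reading above zero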;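 note: signal is the median channel fluorescence of bead-bound GFP antibody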); conditions: Protein G beads, DSG3-Fc, scFv-GFP binding, at 10 µM, stronger effect = lower value
[13] = Nile Red efflux blockade in pump-expressing yeast – validation compound set, multiplex, phenotypic, pilot screen (AID 588506;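 active = efflux inhibition above 0.42, the validation set average plus 4 SD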;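 note: Nile Red retained in cells so higher fluorescence means more efflux inhibition; 0 = negative control wells and 1 = enniatin B 25 µM full block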); conditions: S. cerevisiae pump-expressing triplex, Nile Red efflux flow cytometry; at 10 µM; stronger effect = higher value; the pumps come from Candida albicans
[14] = biological target: ATP-binding cassette sub-family B member 6 (Homo sapiens) (UniProt Q9NP58); assay: blockers of ABCB6-driven porphyrin uptake – K562-ABCB6 cells, flow cytometry, validation set, pilot screen (AID 588550;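 active = inhibition above the screen-wide mean plus 3 SD, about 51%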;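 note: 0% = DMSO wells and 100% = benzethonium chloride 70 µM positive control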); conditions: K562-ABCB6 porphyrin accumulation, 1 h, at 10 µM, stronger effect = higher value
Chain of ATP-binding cassette sub-family B member 6 (Homo sapiens) (Q9NP58 whole entry, looked up): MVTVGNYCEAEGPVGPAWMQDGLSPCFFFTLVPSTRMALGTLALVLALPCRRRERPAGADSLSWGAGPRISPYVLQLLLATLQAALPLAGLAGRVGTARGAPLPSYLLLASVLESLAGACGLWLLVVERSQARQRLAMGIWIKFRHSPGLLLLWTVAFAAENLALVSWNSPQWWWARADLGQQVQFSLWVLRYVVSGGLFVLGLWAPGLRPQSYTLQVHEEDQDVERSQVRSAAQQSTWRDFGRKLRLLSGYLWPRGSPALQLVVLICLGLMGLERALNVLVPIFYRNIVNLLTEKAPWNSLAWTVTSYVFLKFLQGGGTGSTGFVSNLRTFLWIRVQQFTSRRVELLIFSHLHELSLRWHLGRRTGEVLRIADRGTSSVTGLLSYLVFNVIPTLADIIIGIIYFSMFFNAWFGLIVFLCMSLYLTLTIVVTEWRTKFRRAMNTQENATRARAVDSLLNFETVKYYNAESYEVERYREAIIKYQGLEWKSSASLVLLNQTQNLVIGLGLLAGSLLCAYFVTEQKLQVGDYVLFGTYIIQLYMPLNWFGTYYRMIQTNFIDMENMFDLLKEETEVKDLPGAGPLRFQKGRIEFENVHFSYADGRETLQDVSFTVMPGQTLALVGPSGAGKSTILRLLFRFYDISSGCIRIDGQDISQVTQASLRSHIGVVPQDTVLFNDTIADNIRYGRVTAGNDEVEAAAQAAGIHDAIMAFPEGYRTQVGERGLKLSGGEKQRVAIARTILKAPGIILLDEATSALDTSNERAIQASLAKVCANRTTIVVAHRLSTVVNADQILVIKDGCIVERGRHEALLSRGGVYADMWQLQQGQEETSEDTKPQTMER

[15] = AML differentiation inducers, ER-HoxA9 marrow cells – cell-based, GFP/MAC1 double positive, flow cytometry, validation set, primary screen (AID 588685;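 active = differentiation response of at least 50%, scaled between solvent and reference control, from cells with both markers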;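 note: compound exposure lasts four days before antibody staining and flow analysis; 0% = DMSO wells and 100% = 5 µM fulvestrant positive control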); conditions: stronger effect = higher value, normalized: vehicle 0, fulvestrant 100
[16] = biological target: Beta-2 adrenergic receptor (Homo sapiens) (UniProt P07550); assay: agonist-induced loss of surface beta2AR – cell-based, FAP fluorogen, flow cytometry, validation set, pilot screen (AID 504459;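 active = percent response above 42, roughly 3 SD of non-fluorescent test compounds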;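 note: agonist-driven loss of surface beta2AR via internalization measured by FAP dye flow cytometry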); conditions: Am2.2-beta2AR cells, at 10 µM, stronger effect = higher value
Chain of Beta-2 adrenergic receptor (Homo sapiens) (P07550 whole entry, looked up): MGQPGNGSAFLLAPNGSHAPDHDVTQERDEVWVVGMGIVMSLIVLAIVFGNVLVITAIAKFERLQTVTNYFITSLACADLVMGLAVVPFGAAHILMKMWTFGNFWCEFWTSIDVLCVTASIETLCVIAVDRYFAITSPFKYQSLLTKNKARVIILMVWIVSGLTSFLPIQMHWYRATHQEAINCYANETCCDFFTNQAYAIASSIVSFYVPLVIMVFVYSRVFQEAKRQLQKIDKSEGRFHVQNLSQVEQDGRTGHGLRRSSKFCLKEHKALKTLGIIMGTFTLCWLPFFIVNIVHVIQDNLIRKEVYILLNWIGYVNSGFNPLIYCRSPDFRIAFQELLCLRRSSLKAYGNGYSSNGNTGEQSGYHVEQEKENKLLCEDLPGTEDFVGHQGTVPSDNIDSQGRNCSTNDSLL

Row | SMILES | percent of DMSO control GFP [1] | GFP response vs DMSO [2] | percent response of DMSO control [3] | GFP response vs DMSO [4] | GFP response, % of DMSO [5] | double positive events [6] [%] | vesicle binding response [6] | inhibition [7] | superoxide response (% of plate) [8] | aptamer binding inhibition [9] | inhibition [10] | response [11] | binding (% of control) [12] | efflux inhibition (fraction of control) [13] | inhibition [14] | differentiation response [15] | response [16]
1 | CCN(CC)Cc1c[nH]c2c(C(=O)OC)cccc12 | 98.8% (inactive) | 104% (inactive) | 105% (inactive) | 102% (inactive) | 99.1% (inactive) | 60.2 | 183% (inactive) | 10% (inactive) | 98.4% (inactive) | 0% (inactive) | 12.3% (inactive) | -5.36% (inactive) | 105% (inactive) | -0.28 (inactive) | 7% (inactive) | -24.4% (inactive) | –
2 | CC(=O)Oc1cc(C(C)C)c(OCCN(C)C)cc1C | 103% (inactive) | 104% (inactive) | 94.9% (inactive) | 97.4% (inactive) | 99.9% (inactive) | 52.8 | 152% (inactive) | -0.24% (inactive) | 106% (inactive) | 6% (inactive) | -9.83% (inactive) | 8.27% (inactive) | 95.2% (inactive) | 0.1 (inactive) | 10% (inactive) | 19.2% (inactive) | –
3 | CC1(C)NC(C(=O)O)Cc2c1[nH]c1ccccc21 (configuration not stated) | 112% (inactive) | 106% (inactive) | 109% (inactive) | 98.4% (inactive) | 105% (inactive) | 62.5 | 175% (inactive) | 5.36% (inactive) | 97.5% (inactive) | 1% (inactive) | 14.4% (inactive) | -1.17% (inactive) | 112% (inactive) | 0.1 (inactive) | 8% (inactive) | -16.4% (inactive) | –
4 | COc1ccc(CCN(C)CCCC(C#N)(c2ccc(OC)c(OC)c2)C(C)C)cc1OC (configuration not stated) | 105% (inactive) | 104% (inactive) | 98.8% (inactive) | 95.4% (inactive) | 99.7% (inactive) | 63.8 | 183% (inactive) | 2.56% (inactive) | 101% (inactive) | -1% (inactive) | 53.9% (inactive) | 1.25% (inactive) | 102% (inactive) | – | 2% (inactive) | 24% (inactive) | –
5 | CC(C)(C)NCC(O)c1cc(O)cc(O)c1 (configuration not stated) | 97.8% (inactive) | 102% (inactive) | 95.1% (inactive) | 106% (inactive) | 119% (inactive) | 61.6 | 190% (inactive) | -15.6% (inactive) | 113% (inactive) | – | -13.2% (inactive) | -6.14% (inactive) | 100% (inactive) | -0.04 (inactive) | 6% (inactive) | -4.99% (inactive) | –
6 | Cc1nc(C(=O)Nc2ccccc2Cl)cc2c1[nH]c1ccccc12 | 99.6% (inactive) | 108% (inactive) | 106% (inactive) | 100% (inactive) | 98.2% (inactive) | 53.9 | 172% (inactive) | -1.17% (inactive) | 111% (inactive) | 1% (inactive) | -0.33% (inactive) | 2.14% (inactive) | 95.4% (inactive) | 0.14 (inactive) | 11% (inactive) | -9.89% (inactive) | –
7 | NCCCC(=O)O | 97.8% (inactive) | 99.9% (inactive) | 95.9% (inactive) | 103% (inactive) | 96.7% (inactive) | 57.8 | 192% (inactive) | 10.9% (inactive) | 103% (inactive) | 0% (inactive) | 2.65% (inactive) | -1.76% (inactive) | 99.8% (inactive) | 0.94 (active) | -31% (inactive) | -13.1% (inactive) | –
8 | Cc1cc(OC(C(=O)O)c2ccccc2)c2c(C)c(Cc3ccccc3)c(=O)oc2c1 (configuration not stated) | 103% (inactive) | 98.9% (inactive) | 97.9% (inactive) | 100% (inactive) | 95.1% (inactive) | 54.5 | 160% (inactive) | -3.04% (inactive) | 115% (inactive) | 2% (inactive) | 1.35% (inactive) | 5.52% (inactive) | 95.4% (inactive) | -0.05 (inactive) | 7% (inactive) | -3.43% (inactive) | –
9 | CCOC(=O)[C@H](CCc1ccccc1)N[C@@H](C)C(=O)N1CCC[C@H]1C(=O)O | 102% (inactive) | 98.3% (inactive) | 93.1% (inactive) | 98.6% (inactive) | 96.4% (inactive) | 64.3 | 171% (inactive) | -5.64% (inactive) | – | 13% (inactive) | 61% (active) | -5.12% (inactive) | 95.3% (inactive) | 0.46 (active) | 3% (inactive) | 25.7% (inactive) | -2.62% (inactive)
